# Measured values published in the supplement of paper PMC6089552.
# In all, about 3,200 compounds went through this assay and about 300 (9.4%) showed activity. Shown is part of a subset that was picked to be rich in actives. Unmarked numbers belong to inactive results.
# System: A673/TR/shEF
# Test: cell viability (LOESS-normalised, relative to median of negative controls) (log2 ratio); higher = more viable cells (less compound effect), active = hit call of the paper (over 3 MAD below the median)
# Conditions: treatment time: 72 h
# Outline: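 Viability of A673/TR/shEF Ewing sarcoma cells was determined by CellTiter-Glo luminescence. The cells, at 1,500 per well in 384-well plates, were grown with or without doxycycline from 24 h before compound addition to switch on EWS-FLI1 shRNA knockdown, then exposed for three days to library compounds at two or more concentrations or to DMSO controls. Signals were LOESS-corrected plate by plate, normalised to the negative-control median and log2-transformed.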
# [1] = 0.25 µM, library screen: screen1, EWS-FLI1 expression: high (no doxycycline)
# [2] = 0.25 µM, library screen: screen1, EWS-FLI1 expression: low (doxycycline-induced shRNA knockdown)
# [3] = 2.5 µM, library screen: screen1, EWS-FLI1 expression: high (no doxycycline)
# [4] = 2.5 µM, library screen: screen1, EWS-FLI1 expression: low (doxycycline-induced shRNA knockdown)
compound,measurement,setting,value
CSc1nc(N)c2ncn(C3OC(COP(=O)(O)OP(=O)(O)O)C(O)C3O)c2n1 (stereo not given),cell viability (log2),"0.25 µM, library screen: screen2, EWS-FLI1 expression: high (no doxycycline)",0.0889
same,cell viability (log2),"0.25 µM, library screen: screen2, EWS-FLI1 expression: low (doxycycline-induced shRNA knockdown)",0.0973
same,cell viability (log2),"2.5 µM, library screen: screen2, EWS-FLI1 expression: high (no doxycycline)",0.157
same,cell viability (log2),"2.5 µM, library screen: screen2, EWS-FLI1 expression: low (doxycycline-induced shRNA knockdown)",0.0918
C[C@@H]1CC[C@@]23CCC4(C)[C@@](C=CC5[C@@]6(C)CCC(=O)C(C)(C)C6CC[C@]54C)(OC2=O)C3[C@H]1C (stereo not given in full),cell viability (log2),[1],0.12
same,cell viability (log2),[2],0.0225
same,cell viability (log2),[3],0.0629
same,cell viability (log2),[4],0.0141
Cc1cc(O)c(C)c2c1C(=O)Oc1c(C)c(O)c(C(=O)O)c(C)c1O2,cell viability (log2),[1],0.09
same,cell viability (log2),[2],0.103
same,cell viability (log2),[3],0.0454
same,cell viability (log2),[4],0.145
CCC(C)C(=O)c1c(O)c(C)c2oc3c(C)c(O)c(C(=O)C(C)CC)c(O)c3c2c1O (stereo not given),cell viability (log2),[1],0.0233
same,cell viability (log2),[2],0.116
same,cell viability (log2),[3],-0.592 (active)
same,cell viability (log2),[4],-0.0271
COc1cc2c(cc1OC)[C@@H]1C(=O)c3ccc4c(c3O[C@@H]1CO2)C=CC(C)(C)O4,cell viability (log2),[1],-0.591 (active)
same,cell viability (log2),[2],-0.253 (active)
same,cell viability (log2),[3],-2.11 (active)
same,cell viability (log2),[4],-0.84 (active)
CN1CCN(c2nc3ccccn3c(=O)c2/C=C2\SC(=S)N(CC3CCCO3)C2=O)CC1 (stereo not given),cell viability (log2),[1],0.134
same,cell viability (log2),[2],0.0801
same,cell viability (log2),[3],0.0647
same,cell viability (log2),[4],0.048
COC(=O)Nc1ccc(S(=O)(=O)N2C(C)CCCC2C)cc1 (stereo not given),cell viability (log2),[1],0.0592
same,cell viability (log2),[2],0.103
same,cell viability (log2),[3],0.0767
same,cell viability (log2),[4],0.0829
CC(=O)O[C@H]1C[C@@H](OC(C)=O)C(C)(C)C2C[C@@H](OC(C)=O)[C@@]3(C)C4=CC(=O)O[C@@H](c5ccoc5)[C@]4(C)CCC3[C@]21C (stereo not given in full),cell viability (log2),[1],0.0506
same,cell viability (log2),[2],0.0595
same,cell viability (log2),[3],-0.853 (active)
same,cell viability (log2),[4],-0.345 (active)
CC(=O)O[C@H]1CC[C@@]2(C)C(C[C@@H](OC(C)=O)[C@@]3(C)C4=CC(=O)OC(c5ccoc5)[C@]4(C)CCC23)C1(C)C (stereo not given in full),cell viability (log2),[1],0.121
same,cell viability (log2),[2],0.145
same,cell viability (log2),[3],0.126
same,cell viability (log2),[4],0.124
CCCCCCCCCCCCCCCCCC(=O)OC[C@H](COP(=O)(O)OCC(O)COP(=O)(O)OC[C@@H](COC(=O)CCCCCCCCCCCCCCCCC)OC(=O)CCCCCCCCCCCCCCCCC)OC(=O)CCCCCCCCCCCCCCCCC (stereo not given in full),cell viability (log2),[1],0.0223
same,cell viability (log2),[2],0.0715
same,cell viability (log2),[3],0.128
same,cell viability (log2),[4],0.138
C=C(C)C1Cc2c(ccc(C(=O)O)c2O)O1 (stereo not given),cell viability (log2),[1],0.0493
same,cell viability (log2),[2],-0.00474
same,cell viability (log2),[3],0.106
same,cell viability (log2),[4],0.105
CC(=O)O[C@@H]1CC[C@@]2(C)C(C[C@@H](OC(C)=O)[C@@]3(C)C4=CC(=O)O[C@@H](c5ccoc5)[C@]4(C)CCC23)C1(C)C (stereo not given in full),cell viability (log2),[1],-0.00795
same,cell viability (log2),[2],0.0487
same,cell viability (log2),[3],0.121
same,cell viability (log2),[4],0.0464
COc1ccc(-c2c(OC)c3c(OC)c4c(cc3oc2=O)OC(C)(C)C=C4)cc1,cell viability (log2),[1],0.0786
same,cell viability (log2),[2],0.00334
same,cell viability (log2),[3],0.211
same,cell viability (log2),[4],0.00828
COc1cc2c(cc1-c1coc3c4c(c(OC)cc3c1=O)OC(C)(C)C=C4)OCO2,cell viability (log2),[1],0.082
same,cell viability (log2),[2],0.0865
same,cell viability (log2),[3],0.173
same,cell viability (log2),[4],0.0953
Cc1c(O)c(C(=O)CC(C)C)c2oc3c(C(=O)CC(C)C)c(O)c(C)c(O)c3c2c1O,cell viability (log2),[1],0.0407
same,cell viability (log2),[2],0.0843
same,cell viability (log2),[3],0.0935
same,cell viability (log2),[4],0.0892
COc1cc2c(cc1OC)[C@@H]1C(=O)c3c(O)cc4c(c3O[C@@H]1CO2)C=CC(C)(C)O4,cell viability (log2),[1],-0.205 (active)
same,cell viability (log2),[2],-0.261 (active)
same,cell viability (log2),[3],-0.213 (active)
same,cell viability (log2),[4],-0.138
CC=C(C)C(=O)OC1[C@@H]2C=C3C4CC(=O)O[C@@H](c5ccoc5)[C@]4(C)CCC3[C@@](C)(C2=O)[C@@H](C(O)C(=O)OC)C1(C)C (stereo not given in full),cell viability (log2),[1],0.075
same,cell viability (log2),[2],-0.00745
same,cell viability (log2),[3],0.149
same,cell viability (log2),[4],0.0968
CCSc1nnc(-c2ccc([N+](=O)[O-])cc2)n1-c1ccccc1,cell viability (log2),[1],0.0862
same,cell viability (log2),[2],0.0888
same,cell viability (log2),[3],0.0629
same,cell viability (log2),[4],0.153
COc1ccc2c(c1)O[C@H]1c3ccc(O)cc3OC[C@@H]21,cell viability (log2),[1],0.225
same,cell viability (log2),[2],0.129
same,cell viability (log2),[3],0.184
same,cell viability (log2),[4],0.206
COc1ccccc1-c1coc2cc(O)ccc2c1=O,cell viability (log2),[1],0.111
same,cell viability (log2),[2],0.0685
same,cell viability (log2),[3],0.111
same,cell viability (log2),[4],-0.0147
COc1cc(C(=O)O)c(O)c2c1OCO2,cell viability (log2),[1],-0.00582
same,cell viability (log2),[2],-0.144
same,cell viability (log2),[3],0.116
same,cell viability (log2),[4],-0.0061
C[C@@H]1C[C@H]2[C@@H]3C[C@H](F)C4=CC(=O)C=C[C@]4(C)[C@@]3(F)[C@@H](O)C[C@]2(C)[C@H]1C(=O)COC(=O)C(C)(C)C,cell viability (log2),[1],0.00935
same,cell viability (log2),[2],-0.0577
same,cell viability (log2),[3],0.0831
same,cell viability (log2),[4],-0.0529
COc1cc(O)c(C(=O)c2ccccc2)c(OC)c1,cell viability (log2),[1],0.0618
same,cell viability (log2),[2],0.0186
same,cell viability (log2),[3],0.0469
same,cell viability (log2),[4],0.0894
OC[C@H]1O[C@@](CO)(O[C@H]2O[C@H](CO)[C@@H](O)[C@H](O)[C@H]2O)[C@@H](O[C@H]2O[C@H](CO)[C@@H](O)[C@H](O)[C@H]2O)[C@@H]1O,cell viability (log2),[1],0.0123
same,cell viability (log2),[2],0.0415
same,cell viability (log2),[3],0.0346
same,cell viability (log2),[4],0.126
COCCOC(=O)C1=C(C)NC(=S)NC1c1ccccc1OC (stereo not given),cell viability (log2),[1],0.0949
same,cell viability (log2),[2],0.0382
same,cell viability (log2),[3],0.0563
same,cell viability (log2),[4],0.0651
C=CC(C)(CCC1C(=C)CC(OC(C)=O)C2C(C)(C)CCCC12C)OC(C)=O (stereo not given),cell viability (log2),[1],0.025
same,cell viability (log2),[2],0.066
same,cell viability (log2),[3],0.163
same,cell viability (log2),[4],-0.0558
O=C1[C@H](Cc2ccc(O)cc2)N2C(=O)CCN(C(=O)NCc3ccccc3)[C@H]2CN1Cc1cccc2ccccc12,cell viability (log2),"0.103 µM, library screen: screen3, EWS-FLI1 expression: high (no doxycycline)",-0.0101
same,cell viability (log2),"0.103 µM, library screen: screen3, EWS-FLI1 expression: low (doxycycline-induced shRNA knockdown)",0.068
same,cell viability (log2),"0.308 µM, library screen: screen3, EWS-FLI1 expression: high (no doxycycline)",0.0453
same,cell viability (log2),"0.308 µM, library screen: screen3, EWS-FLI1 expression: low (doxycycline-induced shRNA knockdown)",0.0327
same,cell viability (log2),"0.926 µM, library screen: screen3, EWS-FLI1 expression: high (no doxycycline)",0.0157
same,cell viability (log2),"0.926 µM, library screen: screen3, EWS-FLI1 expression: low (doxycycline-induced shRNA knockdown)",0.0736
same,cell viability (log2),"2.8 µM, library screen: screen3, EWS-FLI1 expression: high (no doxycycline)",0.0365
same,cell viability (log2),"2.8 µM, library screen: screen3, EWS-FLI1 expression: low (doxycycline-induced shRNA knockdown)",0.0441
same,cell viability (log2),"8.3 µM, library screen: screen3, EWS-FLI1 expression: high (no doxycycline)",-0.0756
same,cell viability (log2),"8.3 µM, library screen: screen3, EWS-FLI1 expression: low (doxycycline-induced shRNA knockdown)",-0.205
same,cell viability (log2),"25 µM, library screen: screen3, EWS-FLI1 expression: high (no doxycycline)",-1.07 (active)
same,cell viability (log2),"25 µM, library screen: screen3, EWS-FLI1 expression: low (doxycycline-induced shRNA knockdown)",-1.18 (active)
O=C(O)[C@@H]1C2CC3c4[nH]c5ccccc5c4CCN3CC2CC[C@@H]1O (stereo not given in full),cell viability (log2),[1],0.0321
same,cell viability (log2),[2],0.0471
same,cell viability (log2),[3],0.097
same,cell viability (log2),[4],0.142
